Experimental data taken from PubChem BioAssay (NCI).
This is part of a sample that, as a whole, favours compounds with a hit. Of some 83,000 tested, about 20% had one in any assay.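 Each cell line was grown in a 96-well plate and treated with one concentration of compound for 48 hours. Values below 10 were considered active.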 Active and inactive are the calls of the source.

Tests used:
Assay in all cases: NCI-60 one-dose screen, 48 h (100 = growth as untreated, 0 = no growth, -100 = all killed)
Conditions in all cases: 10 µM unless noted
NCI-H23 lung = tested on: NCI-H23 lung
NCI-H226 lung = tested on: NCI-H226 lung
NCI-H322M lung = tested on: NCI-H322M lung
HOP-62 NSCLC = tested on: HOP-62 NSCLC
NCI-H460 lung = tested on: NCI-H460 lung
HOP-92 NSCLC = tested on: HOP-92 NSCLC
NCI-H522 lung = tested on: NCI-H522 lung
A549/ATCC NSCLC = tested on: A549/ATCC NSCLC
786-0 renal = tested on: 786-0 renal
COLO 205 colon = tested on: COLO 205 colon
DU-145 prostate = tested on: DU-145 prostate
K-562 leukemia = tested on: K-562 leukemia
MALME-3M melanoma = tested on: MALME-3M melanoma
MDA-MB-231 breast = tested on: MDA-MB-231 breast
RXF 393 renal = tested on: RXF 393 renal
SF-268 CNS = tested on: SF-268 CNS
SF-295 CNS = tested on: SF-295 CNS
SF-539 CNS = tested on: SF-539 CNS
UACC-257 melanoma = tested on: UACC-257 melanoma
M14 melanoma = tested on: M14 melanoma

Measured: growth

COc1ccc(S(=O)(=O)N(Cc2ccc3c(c2)C=CC(C)(C)O3)c2ccccc2)cc1OC
inactive: NCI-H23 lung 47.6% | NCI-H226 lung 55.4% | NCI-H322M lung 102% | HOP-62 NSCLC 87.1% | NCI-H460 lung 76.7% | HOP-92 NSCLC 88.2% | NCI-H522 lung 61.5% | A549/ATCC NSCLC 79.1% | 786-0 renal 87.1% | COLO 205 colon 64.7% | DU-145 prostate 96.6% | K-562 leukemia 63.2% | MALME-3M melanoma 83.4% | MDA-MB-231 breast 96.6% | RXF 393 renal 77.2% | SF-268 CNS 87.4% | SF-295 CNS 70.6% | SF-539 CNS 97.3% | UACC-257 melanoma 61.9% | M14 melanoma 87.6%

COc1cccc(/C=C/[N+](=O)[O-])c1
active: DU-145 prostate -2.85% | K-562 leukemia 7.02% | RXF 393 renal -60.7%
inactive: NCI-H23 lung 43.3% | NCI-H226 lung 65.2% | NCI-H322M lung 88.8% | HOP-62 NSCLC 89.9% | NCI-H460 lung 100% | HOP-92 NSCLC 78.9% | NCI-H522 lung 63.2% | A549/ATCC NSCLC 61.2% | 786-0 renal 54.6% | COLO 205 colon 19.5% | MALME-3M melanoma 89.8% | MDA-MB-231 breast 87.6% | SF-268 CNS 78.2% | SF-295 CNS 84.3% | SF-539 CNS 50.8% | UACC-257 melanoma 83.1% | M14 melanoma 12.3%

CC(=O)[C@H]1CC[C@H]2[C@@H]3CC[C@H]4C[C@H](N)CC[C@]4(C)[C@H]3CC[C@]12C
active: HOP-92 NSCLC 7.56%
inactive: NCI-H23 lung 86.7% | NCI-H226 lung 95.7% | NCI-H322M lung 107% | HOP-62 NSCLC 77.1% | NCI-H460 lung 79.9% | NCI-H522 lung 77.3% | A549/ATCC NSCLC 66.4% | 786-0 renal 60.7% | COLO 205 colon 49.3% | DU-145 prostate 92.2% | K-562 leukemia 56% | MALME-3M melanoma 82.9% | MDA-MB-231 breast 72.7% | RXF 393 renal 66.8% | SF-268 CNS 92% | SF-295 CNS 99.6% | SF-539 CNS 84.6% | UACC-257 melanoma 55.2% | M14 melanoma 68.3%

O=[N+]([O-])c1cnc[nH]1
inactive: NCI-H23 lung 103% | NCI-H226 lung 105% | NCI-H322M lung 121% | HOP-62 NSCLC 106% | NCI-H460 lung 108% | HOP-92 NSCLC 93.7% | NCI-H522 lung 106% | A549/ATCC NSCLC 103% | 786-0 renal 112% | COLO 205 colon 119% | DU-145 prostate 116% | K-562 leukemia 123% | MALME-3M melanoma 112% | MDA-MB-231 breast 101% | RXF 393 renal 128% | SF-268 CNS 106% | SF-295 CNS 104% | SF-539 CNS 110% | UACC-257 melanoma 103% | M14 melanoma 119%

CCC1CC(O)c2c(O)c3c(c(O)c2C1O)C(=O)c1cccc(O)c1C3=O (stereo not given) (tested in a mixture with another compound)
active: NCI-H23 lung -75.9% | NCI-H226 lung -9.01% | NCI-H322M lung -16.4% | HOP-62 NSCLC -62.2% | NCI-H460 lung -53.6% | HOP-92 NSCLC -29.3% | NCI-H522 lung -47.9% | A549/ATCC NSCLC -23.2% | 786-0 renal -31% | COLO 205 colon -46.4% | DU-145 prostate -1.28% | K-562 leukemia -44.1% | MALME-3M melanoma -92.3% | MDA-MB-231 breast -18.8% | RXF 393 renal -27% | SF-268 CNS -24% | SF-295 CNS -24% | SF-539 CNS -64.5% | UACC-257 melanoma -25.3% | M14 melanoma -97.1%

COc1cc([C@@H]2c3cc4c(cc3[C@H](OC(C)=O)[C@H]3COC(=O)[C@@H]23)OCO4)cc(OC)c1OC
inactive: NCI-H226 lung 33.2% | NCI-H322M lung 36.3% | HOP-62 NSCLC 10.6% | HOP-92 NSCLC 27.2% | A549/ATCC NSCLC 10.5% | K-562 leukemia 11.2% | MALME-3M melanoma 57.1% | RXF 393 renal 52% | SF-268 CNS 33% | UACC-257 melanoma 49.2%
active: NCI-H23 lung 0.572% | NCI-H460 lung -4.08% | NCI-H522 lung -34.7% | 786-0 renal 2.27% | COLO 205 colon -75.8% | DU-145 prostate 3.27% | MDA-MB-231 breast 8.36% | SF-295 CNS -15.7% | SF-539 CNS -33.4% | M14 melanoma -15.2%

CC[C@H](C)[C@@H]([C@@H](CC(=O)N1CCC[C@H]1[C@H](OC)[C@@H](C)C(=O)N[C@H](C)[C@@H](O)c1ccccc1)OC)N(C)C(=O)[C@@H](NC(=O)[C@@H](NC)C(C)C)C(C)C
active: NCI-H460 lung 9.17% | NCI-H522 lung -36.1% | COLO 205 colon -72.1% | SF-539 CNS -13.9% | M14 melanoma 1.24%
inactive: NCI-H23 lung 27.9% | NCI-H226 lung 66.9% | NCI-H322M lung 50.8% | HOP-62 NSCLC 25.8% | HOP-92 NSCLC 11.5% | A549/ATCC NSCLC 21.4% | 786-0 renal 21.2% | DU-145 prostate 10.5% | K-562 leukemia 11% | MALME-3M melanoma 55.6% | MDA-MB-231 breast 16.9% | RXF 393 renal 46% | SF-268 CNS 39% | SF-295 CNS 10.8% | UACC-257 melanoma 65.7%

CC(=O)O[C@H]1C(=O)[C@@]2(C)[C@H]([C@H](OC(=O)c3ccccc3)[C@]3(O)C[C@H](OC(=O)[C@H](OC(=O)OC[C@H]4COC(C)(C)O4)[C@@H](NC(=O)c4ccccc4)c4ccccc4)C(C)=C1C3(C)C)[C@]1(OC(C)=O)CO[C@@H]1C[C@@H]2O
active: NCI-H460 lung 4.16% | NCI-H522 lung 5.12% | COLO 205 colon -15.1% | DU-145 prostate 5.18% | MDA-MB-231 breast -4.56% | RXF 393 renal -7.11% | SF-295 CNS -6.58% | SF-539 CNS -13.3% | M14 melanoma -19%
inactive: NCI-H23 lung 21.6% | NCI-H226 lung 55.5% | NCI-H322M lung 14.9% | HOP-62 NSCLC 21.7% | HOP-92 NSCLC 53.4% | A549/ATCC NSCLC 12.5% | 786-0 renal 20.2% | K-562 leukemia 11.6% | MALME-3M melanoma 27.2% | SF-268 CNS 29.7% | UACC-257 melanoma 48.3%
